In ChEMBL document CHEMBL4513146, “CO-ADD screening of Karazin Kharkiv National University (Ukraine) compounds”:
Results with a measured potency or affinity are listed apart.

Legend:
Klebsiella pneumoniae = conditions: Concentration 32 ug.mL-1;; ASSAY_TEST Inhibition of Bacterial Growth; detection method Absorption (OD600); MEDIA CAMHB; plate type 384well; NBS; CORNING #3640; time 18 hr
Candida albicans = conditions: Concentration 32 ug.mL-1; ASSAY_TEST Inhibition of Fungal Growth; detection method Absorption (OD530)
Cryptococcus neoformans = conditions: Concentration 32 ug.mL-1; ASSAY_TEST Inhibition of Fungal Growth; detection method Resazurin; Absorption (OD600-OD570); plate type 384well; NBS; CORNING #3640

Structure (SMILES)	Inhibition (Klebsiella pneumoniae) [%]	Inhibition (Candida albicans) [%]	Inhibition (Cryptococcus neoformans) [%]
CCCc1nnc2c(=O)n(CC(=O)Nc3ccc(NC(C)=O)cc3)c3ccccc3n12	9.56	-0.49	-26.74
COc1ccc(N2CCN(C(=O)Cn3nc4c(Oc5ccc(C)cc5)nccn4c3=O)CC2)cc1	7.21	1.27	-9.68
O=C(CSc1nnc2c(=O)n(Cc3ccc(F)cc3)ccn12)NC1CCCC1	8.75	5.19	-22.84
CCc1cccc(NC(=O)Cn2nc3c(SC4CCCCC4)nccn3c2=O)c1	3.05	12	-17.3
COc1ccc(NC(=O)c2ccc3nn(CC(=O)Nc4ccc(C)c(F)c4)c(=O)n3c2)cc1	0.39	10.47	-14.12
COc1cccc(Sc2nc3ccccc3n3c(=O)n(CC(=O)N4CCCc5ccccc54)nc23)c1	2.78	0.71	-20.75
CCc1nnc2c(SCC(=O)Nc3ccc(OC)c(Cl)c3)nc3ccccc3n12	11.84	5.38	-21.55
CCc1ccc(N(Cc2cccc(OC)c2)S(=O)(=O)c2cccn3c(C)nnc23)cc1	-1.7	-0.37	-7.84
O=c1c2sccc2n2c(=O)n(Cc3ccccc3Cl)nc2n1CCc1ccccc1	12.78	2.07	-28.45
COc1ccc(NC(=O)CSc2nnc3c(=O)n(-c4cccc(F)c4)ccn23)cc1OC	7.43	3.49	-8.06
